Bioassay records: PubChem, National Center for Advancing Translational Sciences (NCATS)
The entries come from a sample that favours hits as a whole.
Pf Dd2 growth: blocks in vitro growth of P. falciparum Dd2 | P. falciparum Dd2 growth, SYBR Green, 72 h | Potency, µM (doses to about 28.9 µM), usual class: inhibitors | actives 4.3% (n = 120,000) | AID 1347417; active means well fitted inhibition curve with a large enough effect; further: nearly all actives have a fitted effect of over 65% in size
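Readout: SYBR Green fluorescence, 485 nm excitation, 535 nm emission, after ~16 h lysis at 37C. Before that, Dd2-infected red cells (2.5% hematocrit) grew 72 h with compound, 29 uM top final concentration.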
Each line names hits and unclear results; the compound was inactive in the other large screens.

COc1ccc(NS(=O)(=O)c2c(C)nc3scc(C)n3c2=O)cc1	none
CC(=O)Nc1cccc(C(=O)N2CCC(n3cc(-c4nc(C)no4)nn3)CC2)c1	none
C=CCC1(CO)CCCN(Cc2nc(C)cc(-c3ccccc3)n2)C1 (stereo not drawn)	Pf Dd2 growth 8.9µM
COCCNC(=O)CN1CCCc2nc(C3CC3)ncc2C1=O	none
C=CCC1(CO)CCCN(C(=O)CCCOc2ccccc2)C1 (stereo not drawn)	none
CCCN(CCC)CCCNC(=O)c1cn(C)c2ccc(S(=O)(=O)N3CCOCC3)cc2c1=O	none
CN(CC1CCOC1)C(=O)c1cc(Cl)ccc1F (stereo not drawn)	none
O=C(NCCc1ccccc1)c1ccc2c(c1)N(Cc1ccc(F)cc1)C(=O)c1ccccc1S2	none
CCCc1cc(C(=O)N[C@H](c2ccccn2)C2CC(O)C2)cs1 (stereo partly drawn)	none
CCOc1ccc(C(=O)N2CCCC(n3cc(-c4nc(C5CC5)no4)nn3)C2)cc1 (stereo not drawn)	none
Cc1ccc(-n2ncc(C(=O)NCc3cccs3)c2C2CCN(C(=O)OC(C)(C)C)CC2)cc1	none
COC(=O)CCNC(=O)C1CN(S(=O)(=O)c2cccnc2)CC12CCCCC2 (stereo not drawn)	none
CC1(C)[C@H]2CC[C@@H](CNC(=O)c3cccc(Br)c3)[C@@H]1C2	Pf Dd2 growth 11.2µM
Cc1[nH]c2ccccc2c1SCCNC(=O)c1ccc(F)cc1	none
CC(=O)Nc1ccc(NC(=O)CN(C)S(=O)(=O)c2ccc3c(c2)CCCC(=O)N3)cc1	none
O=C1c2cnc(-c3ccc(F)cc3)nc2OCCN1Cc1ccc(F)cc1F	none
CCOc1ccc(-c2nn(CC(=O)NC3CCCC3)c3c2cnc2ccc(C)cc23)cc1	none
Cc1ccn2c(Nc3c(C)cccc3C)c(-c3ccc(Cl)s3)nc2c1	Pf Dd2 growth 7.9µM
COc1ccc(F)c(CN2CCCC(O)(CN3CCCNCC3)C2=O)c1 (stereo not drawn)	none
Nc1c(C(=O)c2ccc(F)cc2)sc(Nc2ccccc2F)c1S(=O)(=O)c1ccc(Br)cc1	Pf Dd2 growth 11µM
Cc1cccc(-c2nocc2CCC(=O)NCc2ccccc2F)c1	none
COc1ccc(NC(=O)Cn2nc3n(c2=O)CCCC3)cc1OC	none
Cn1ccc2c(C(=O)NCCC(N)=O)nc(-c3cccc(CO)c3)cc21	none
CC1=C(C(=O)Nc2ccccc2)C(c2ccc(C(=O)O)cc2)n2ncnc2N1 (stereo not drawn)	none
COc1ccc2cc1Nc1ccc(cc1)C[C@H](NCc1ccc(C)o1)C(=O)N(C)[C@@H](C(=O)NCc1ccccc1)C2	Pf Dd2 growth 0.89µM
CC(C)C[C@@H]1N[C@H](C(=O)NC2CCCC2)Cc2c[nH]c3cccc1c23	Pf Dd2 growth 13µM
O=C(NC1CCCC1)c1ccc2c(c1)N(Cc1ccccc1)C(=O)c1ccccc1S2	none
Cc1ccc(C)c(NC(=O)C(C)N(c2ccccc2)S(C)(=O)=O)c1 (stereo not drawn)	none
c1cc(-c2cnn(CCN3CCOCC3)c2)ccc1OCCN1CCCC1	none
Cc1noc(-c2ccc3c(c2)OCO3)c1C(=O)N1CCC(Cc2ccccc2)CC1	none
CCCc1nnc(C[C@@H]2C[C@@H](C(C)C)[C@H](CN3CCN(C(C)=O)CC3)C=C2C)o1	Pf Dd2 growth 11.2µM
Cc1cc(Br)ccc1NC(=O)C1CCN(S(=O)(=O)c2ccc(Br)s2)CC1	none
O=C(Cc1ccc2c(c1)OCO2)N(Cc1ccncc1)Cc1cccc(OCCc2ccc(F)cc2)c1	Pf Dd2 growth 11µM
Cc1cc2nc3n(c(=O)c2n1CC(=O)NC1CCCC1)CCCCC3	none
Cc1ccccc1NC(=O)CSc1nc2ccc(NC(=O)c3ccccc3)cc2s1	none
CNC(=O)[C@@H]1C[C@H](n2cc(CNC(=O)Nc3cccc(Cl)c3)nn2)CN1	none
Cc1ccc(CN2CCCCCCN(C)C(=O)[C@@H]3CCC[C@@H]32)s1	Pf Dd2 growth 6.3µM
CN1CCOc2c(C(=O)NCc3cccnc3)cc(-c3ccc(O)c(F)c3)cc21	none
CCS(=O)(=O)c1ncc(Cl)c(C(=O)N(Cc2ccccc2)Cc2ccco2)n1	none
O=C(CC1CCOC2(CCN(Cc3cccs3)CC2)C1)N1CCOCC1 (stereo not drawn)	none
CC(C)C(=O)N1CCCCCCNC(=O)[C@@H]2CCCC[C@@H]21	none
CCc1cccc(NC(=O)c2cc(-c3ccc[nH]3)n[nH]2)c1	none
Cc1cnc(C(=O)NC2C[C@H]3CC[C@@H](C2)N3C(=O)C2CCCCCC2)cn1 (stereo partly drawn)	none
COc1ccc(-c2nn(-c3ccccc3C)cc2CN2CCCOCC2)cc1F	none
CC1CCN(C(=O)Cn2c(=O)n(CC3CCC(C(=O)NC(C)C)CC3)c(=O)c3sccc32)CC1 (stereo not drawn)	none
CC(=O)N1CCC(C2CCN(Cc3ccc(F)cc3F)C2)CC1 (stereo not drawn)	none
CCCCOC(=O)c1ccc(Nc2nnc(-n3nc(C)cc3C)c3ccccc23)cc1	none
CC1CCCCN1Cc1c(O)ccc2c(=O)c(-c3ccccc3Cl)c(C(F)(F)F)oc12 (stereo not drawn)	Pf Dd2 growth 8.9µM
COc1ccc(N2CCN(C(CNC(=O)C(=O)NCc3cccnc3)c3cccnc3)CC2)cc1 (stereo not drawn)	none
Cc1noc(C)c1-c1cnc(Nc2ccc(Cl)cn2)c2c1CCO2	none
O=C(c1ccccc1OCC1CCCN(C2CCCC2)C1)N1CCCC1 (stereo not drawn)	none
Cc1ccc(C(C)C)c(OCC(=O)Nc2ccc3c(c2)nc(CCNC(=O)c2ccco2)n3C)c1	none
CC(C)(C)C(=O)N1CC2(Cc3ccccc3N([S+](C)(=O)[O-])C2)C1	none
Cc1cc(NC(=O)CCS(=O)(=O)c2cc3c4c(c2)CCN4C(=O)CC3)ccc1Br	none
CC1Oc2ccc(NC(=O)c3ccccc3F)cc2CN(Cc2ccc(Cl)cc2)C1=O (stereo not drawn)	none
O=C(N[C@@H]1CNCC[C@@H]1CO)c1cccnc1	none
CCNC(=O)Nc1ccc(OCC(=O)N2CCC(C)CC2)nc1	none
CC(C)OCc1cc(CN2CCN(c3ccccc3)CC2)c(O)c2ncccc12	Pf Dd2 growth 2.5µM
O=C(Cc1cccc(F)c1)N1CCC(Cc2nncn2Cc2ccccc2)C1 (stereo not drawn)	none
Cc1ccc(CN(C)Cc2ccc(F)cc2)cc1	none
CCCN1CCN(c2ncnc3sc(C(=O)Nc4ccc(OC(F)(F)F)cc4)c(C)c23)CC1	Pf Dd2 growth 5µM
Cc1ccccc1Cn1cc(-c2ccncc2)cc1C(=O)N1CCCC(C)C1 (stereo not drawn)	Pf Dd2 growth 10µM
COc1ccccc1-c1ccnc(N[C@H]2CO[C@H]3[C@@H]2OC[C@@H]3NS(=O)(=O)c2ccc(NC(C)=O)cc2)n1	none
O=C(Cc1ccc2c(c1)OCO2)N1CCNc2cnc(Nc3cccc(F)c3)nc2C1	none
Cc1nc2c(C(=O)NCCc3ccc(Cl)cc3)cnn2c(C)c1Cc1ccc(F)cc1	none
CC(C)NC(=O)Cn1ccn2nc3c(c2c1=O)CCCC3	none
O=C(c1ccc2c(c1)N(Cc1ccc(F)cc1)CCS2)N1CCN(c2ccccc2)CC1	Pf Dd2 growth 10µM
O=C1NC2(CCN(Cc3cccnc3)CC2)COc2ccccc21	none
CCC(=O)N1CCc2cc(Br)cc(S(=O)(=O)CCC(=O)Nc3cccc(CC)c3)c21	none
COc1ccc(-c2noc(-c3ccc(N4CCN(c5ccccc5)CC4)c([N+](=O)[O-])c3)n2)cc1	none
O=C1NC(=NC2CCCC2)C2(CCN([S+](=O)([O-])c3cccc(C(F)(F)F)c3)C2)N1c1cc(F)cc(F)c1 (stereo not drawn)	none
CCCOC(=O)c1c(NC(=O)C(C)Sc2nc(-c3ccccc3)cc(C(F)(F)F)n2)sc(C(=O)N(C)C)c1C (stereo not drawn)	Pf Dd2 growth 1.1µM
COc1ccc(CN2CCC3(C2)C(=O)N(c2ccccc2)c2ccccc23)cc1 (stereo not drawn)	Pf Dd2 growth 8.91µM
